Bioassay records from PubChem BioAssay.
A selection: hits, their analogues and other compounds. The true share with any hit is near 2.6%.
TCR act: activators of T cell receptors; primary human leukocytes, anti-CD3, IL-2 HTRF, 48 h; Potency, µM (series often up to 9.22 µM), hits mostly activators; AID 504894; 330,000 tested, under 10 active
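Compounds are tested in HTS on primary human leukocytes co-incubated with a-CD3 beads for 48 hr. IL-2 output is measured by time-resolved FRET.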
CCT modulator: changes cytosolic chaperonin activity; purified chaperonin ATPase assay, HTRF ADP detection, 30 min; hit rate 0.3% among 360,000; activity change, % (concentration not given with the values), hits read low; in the data active = activity change below about -30%
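TRiC at 40 or 20 nM final (batch-dependent) in 30 mM Tris pH 7.4, 100 mM KCl, 5 mM MgCl2, 1 mM DTT, with compound at single 76 uM and 10 uM ATP, 30 min at 37 deg C. ADP detected by HTRF Transcreener, 665/615 ratio.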
A549 viability: A549 cytotoxicity, counter-screen for Nrf2 inhibitors. A549 ARE-Fluc cells, CellTiter-Fluor viability, 18-24 h. Potency, µM (highest dose often 46 µM), usual class: inhibitors. hit rate 0.16% among 390,000
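A549 ARE_Fluc cells in 5% FBS OPTI-MEM were exposed to compounds in concentration-response for 18-24 h at 37 deg C. Viability was read by CellTiter-Fluor fluorescence (Ex 405/Em 525) after 30 min, before the luciferase read.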
Nrf2 ARE act: activators of Nrf2 (ARE) signaling | AREc32 ARE-luciferase reporter (MCF7-derived line), luminescence, 24 h | Potency, µM (highest dose often 46.1 µM), most hits filed as activators | hit rate 0.31% among 410,000 | AID 624171; also: nearly all actives have a fitted effect of over 65% in size
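For detection, Steady-Glo was added and plates sat 30 min at RT; before that, AREc32_Fluc cells grown overnight in OPTI-MEM/5% FBS had been treated with 23 nL compound for 24 hr at 37 deg C.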
A-T KAP1 phos: potential ataxia-telangiectasia treatment | Potency, µM (series often up to 57.5 µM), hits mostly activators | AID 485349 | F2112 A-T fibroblasts, KAP-1 phosphorylation AlphaLISA; neocarzinostatin DNA damage 30 min before lysis | hit rate 0.19% among 320,000; also: nearly all actives have a fitted effect of over 45% in size
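ATM-like activity read as KAP-1 phosphorylation via AlphaLISA donor/acceptor antibody pairs after lysis and 6 hr at 25C. Cells were ATM-null patient fibroblasts (F2112, hTERT), dosed 60 min, then exposed to the DSB inducer NCS for 30 min.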
Nrf2 inh: inhibitors of Nrf2 signaling; A549 ARE-Fluc reporter, luciferase luminescence, 18-24 h; Potency, µM (doses to about 46 µM), most hits filed as inhibitors; hit rate 2.1% among 360,000; also: nearly all actives have a fitted effect of over 60% in size
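Nrf2 function is reported as luminescence of an ARE-controlled luciferase in A549 cells. Compounds were tested at several concentrations, and a CellTiter-Fluor read on the same wells flagged cytotoxicity.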
Hits are given with their value; n = inactive; u = inconclusive; x = no result shown; [ ] = remark or other dose. Unless noted, calls follow the shape of the dose curve; as a rule, active = well fitted curve in the direction sought with a large enough effect; inconclusive = small, poorly fitted or top-dose-only effect, or another doubt; inactive = no such curve, though single readings can be large; an effect the other way counts as inactive or inconclusive.

SMILES | TCR act | CCT modulator | A549 viability | Nrf2 ARE act | A-T KAP1 phos | Nrf2 inh
O=C(COc1ccc(-c2ccccc2)cc1)Nc1cccnc1 | n | n | n | n | n | 16µM
O=[N+]([O-])c1ccc(N2CCN(Cc3cccc([N+](=O)[O-])c3)CC2)cc1 | n | n | u | n[9.22 µM] | n | 20.6µM
CCCCNc1c(-c2ccc(SC(C)CC)cc2)nc2cnccn12 (stereo not given) | n | n | n | n | 28.2µM | u
Cc1ccccc1CNC(=O)c1ccc(Cn2c(SCc3ccccc3)nc3cccnc32)cc1 | x | x | u | n | x | u
O=C(CSc1nccn1-c1ccc(F)cc1)Nc1ccc(OC(F)(F)F)cc1 | x | x | n | n | x | x
C/C(=N\Nc1nccnc1Cl)c1ccc(Br)cc1 | n | n | n | 11µM | n | n
CCCN1CNc2c(c(=O)[nH]c(=S)n2CCc2ccc(OC)cc2)C1 | x | x | n | x | x | n
CCN(CC)S(=O)(=O)c1cccc(NC(=O)Nc2cccc(C(F)(F)F)c2)c1 | n | n | u | n | n | 2.6µM
CCOC(=O)c1c(CSc2ccsc2)n(C)c2cc(Br)c(O)c(CN(C)C)c12 | n | n | n | n | 8.9µM | n
Cc1cccc(NC(=O)c2cccc(NC(=O)c3ccccc3)c2)n1 | n | n | n | n | n | n
O=C(CCSc1ccc(Br)cc1)c1ccc(O)cc1 | n | n | n | 16µM | n | u
O=C(Nc1nc(-c2ccc3c(c2)OCCO3)cs1)c1ccc(S(=O)(=O)N2CCCCC2)cc1 | n | n | n | n | n | u
COCc1cc(=O)[nH]c(Nc2nc3ccc(C)cc3o2)n1 | n | n | u | 12.6µM | n | u
Cc1cccc(OC2=NS(=O)(=O)c3ccccc32)c1 | x | x | n | x | x | n
COc1ccccc1NC(=O)C(NC(=O)OC(C)(C)C)C(C)OCc1ccccc1 (stereo not given) | n | n | n | n | n | 23µM
COc1cc(NC(=O)CCc2c(C)nc3cc(-c4ccccc4)nn3c2C)cc(OC)c1OC | x | x | n | n | x | 2.6µM
Cc1cccc(NC(=O)c2nc[nH]c2C(=O)NCCCNC(=O)c2[nH]cnc2C(=O)Nc2cccc(C)c2)c1 | n | n | n | n | n | n
c1ccc(CSc2nccc(-c3ccco3)n2)cc1 | n | n | n | 10µM | x | n
CCOCCn1ccc2c(OCC(=O)Nc3ccc(OC)c(OC)c3)cccc2c1=O | n | n | n | n | n | 11.6µM
Cc1cccc(C(=O)NCC(=O)OC(C(=O)Nc2cc(C(F)(F)F)ccc2Cl)c2ccccc2)c1 (stereo not given) | x | x | n | x | x | n
Cc1ccc(NC(=O)CSc2ncnc3ccccc23)cc1S(=O)(=O)N1CCOCC1 | n | n | n | n | n | 23µM
Cc1cc(C2=NNC(=Nc3ccc(S(=O)(=O)N4CCOCC4)cc3)SC2)c(C)n1C | n | n | n | n | 31.6µM | n
Cn1c(CCN2CCN(c3ccccn3)CC2)nc2cc(NC(=O)COc3ccccc3)ccc21 | n | n | n | n | n | 23µM
C=CCn1cccc(C(=O)Nc2ccc(OCC)cc2)c1=O | n | n | n | n | n | 12µM
COc1ccccc1NC(CC(=O)c1ccccc1)C(=O)OCC(=O)c1ccc(C)cc1 (stereo not given) | n | n | n | n | n | u
SMILES | TCR act | CCT modulator | A549 viability | Nrf2 ARE act | A-T KAP1 phos | Nrf2 inh
CC12CCC(=O)N1C(C(=O)N1CCN(c3ccc([N+](=O)[O-])cc3)CC1)CS2 (stereo not given) | n | n | u | n | n | n
CCCCN(c1nc2ccccc2nc1Cl)S(=O)(=O)c1ccc(C)cc1 | n | n | n | n | 10µM | u
Cc1ccc(CNS(=O)(=O)c2ccccc2[N+](=O)[O-])cc1 | n | n | n | n | n | n
O=C(NCC1CCCO1)c1cc(-c2ccncc2)nc2ccccc12 (stereo not given) | n | n | n | n | n | n
C#CCOCCOCCOCCNc1nc(N2CCN(C(=O)[C@H]([C@@H](C)CC)n3cc([C@@H](N)CO)nn3)CC2)nc(N2CCN(C(=O)[C@H]([C@@H](C)CC)n3cc([C@@H](N)CC(C)C)nn3)CC2)n1 | n | n | u | n | n | n
Cc1cc(OCC(=O)Nc2ccc(N3CCN(C(=O)c4ccco4)CC3)cc2)cc(C)c1Cl | n | n | n | n | n | 8.2µM
CC(=O)Nc1cccc(S(=O)(=O)N2CCN(S(=O)(=O)c3c(F)cccc3F)CC2)c1 | x | x | n | x | x | n
COc1ccccc1C(=O)Oc1cc(N)n(S(=O)(=O)c2ccc(C)cc2)n1 | n | n | n | n | n | u
COc1cc(OCc2ccccc2)c(C(=O)/C=C/c2ccc3c(c2)OCO3)c(OC)c1OC | n | n | n | u | x | 20.6µM
COC(=O)c1cn(NC(=O)c2cc([N+](=O)[O-])ccc2F)c(=O)c2ccccc12 | n | n | n | n | n | 5.2µM
COc1ccc(CNC(=O)C2CCC(CNS(=O)(=O)c3ccc4c(c3)CCCC(=O)N4)CC2)cc1 (stereo not given) | x | x | u | n | x | n
CCCOc1ccc(/C=C/C(=O)Nc2ccc([N+](=O)[O-])cc2)cc1 | n | n | n | n | n | 23µM
NC(=O)CSc1nnc(-c2cccc(S(=O)(=O)N3CCCCC3)c2)o1 | n | -57 | n | n | n | u
O=C(Nc1cccc2ccccc12)/C(Cl)=C/c1ccccc1 | n | n | n | 10µM | n | x
CC(=O)C1=C(C)NC(=O)CC1c1ccc(Br)cc1 (stereo not given) | n | n | n | n | n | n
COC(=O)c1c(C)oc2ccc(N(C(=O)Oc3ccccc3)S(=O)(=O)c3ccc(Cl)c([N+](=O)[O-])c3)cc12 | n | n | n | n | n | n
CCC1CCCCN1CCCNC(=O)C1CC(=O)N(CCc2ccccc2)C1 (stereo not given) | n | n | n | n | n | n
COc1ccc(Cl)cc1NC(=O)CCCn1c(=O)c2cccn2c2cccnc21 | x | n | n | n | x | 16µM
O=C1c2cccnc2C(=O)N1CO | n | n | n | n | n | x
CC(=O)C1=C(C)NC(SCC(=O)c2cc(Cl)ccc2Cl)=C(C#N)C1c1ccco1 (stereo not given) | n | n | u | n | n | 7.31µM
CC(C)CCNCC(O)CON=C1c2ccccc2-c2ccccc21 (stereo not given) | n | n | n | n | n | n
CNC(=O)CSc1nnnn1-c1cc(C)ccc1C | n | n | n | n | n | n
COC(=O)c1cn(NC(=O)C2CCC(C)CC2)c(=O)c2ccccc12 (stereo not given) | n | n | n | n | n | n
